40 molecules from PubChem BioAssay can be followed below.

Calls of active or inactive are those of the source.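 How the source made its calls, unless noted: active means visually confirmed hit in the image check and inhibition above 20%; inconclusive means visually confirmed hit but inhibition not above 20%; inactive means no visual hit in the image check.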

Sequence of Voltage-gated potassium channel subunit beta-2 (Rattus norvegicus) (P62483 whole entry, looked up): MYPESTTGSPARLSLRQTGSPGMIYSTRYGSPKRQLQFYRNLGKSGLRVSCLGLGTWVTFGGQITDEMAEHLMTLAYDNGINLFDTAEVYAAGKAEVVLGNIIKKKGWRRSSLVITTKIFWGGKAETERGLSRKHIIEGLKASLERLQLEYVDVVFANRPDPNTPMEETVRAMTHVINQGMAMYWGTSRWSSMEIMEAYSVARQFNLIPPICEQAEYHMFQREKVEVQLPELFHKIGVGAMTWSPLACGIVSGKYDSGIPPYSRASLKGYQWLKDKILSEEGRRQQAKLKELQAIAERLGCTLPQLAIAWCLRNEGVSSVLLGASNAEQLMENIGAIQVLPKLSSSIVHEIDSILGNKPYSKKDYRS

Tested on in one test: not listed separately
The test can be described thus: inhibitors of E-selectin induction by TNFa, primary screen, imaging, HUVEC, immunofluorescence, MLSMR starter and 10KST1 sets (AID 487).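 On inhibition: signal is fraction of cell area covered by stained E-selectin grains.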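 On nuclei count: 100% = median nuclei count of all wells on the same plate.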 As to conditions: HUVEC TNFalpha-induced E-selectin immunofluorescence imaging, at 2 µM; inhibition: stronger effect = higher value; nuclei count: measured here: cell number, toxicity.
Consider `CN(Cc1ccccc1)Cc1nc2c(c(=O)n(C)c(=O)n2C)n1Cc1ccc(Cl)cc1`, for which the inhibition is -32.1% (inactive) and the nuclei count was 161%.

For `C=CCOC(=O)CCC(=O)Nc1cc(OC)nc(OC)n1`, the nuclei count stood at 116% and the inhibition was -0.8% (inactive).

`O=C(NCc1cccs1)c1cc2c(s1)-c1ccccc1OC2`: the inhibition is -49.2% (inactive) and the nuclei count amounted to 108%.

`O=C(O)CN1C(=O)C2(OCCCO2)c2ccccc21`: the nuclei count is 124% and the inhibition is -0.7% (inactive).

As for `CS(=O)(=O)c1ccc2nc(NC(=O)c3cccs3)sc2c1`, the nuclei count amounted to 104% and the inhibition is 3.9% (inactive).

Consider `CSc1nc(C)cc(OCC(=O)N2CCOCC2)n1`, for which the inhibition was -37.5% (inactive) and the nuclei count is 95%.

With `CC1CN(C(=O)CSc2nnc(-c3ccncc3)n2-c2ccccc2)CC(C)O1` (stereo not given), the nuclei count was found to be 124% and the inhibition is 71.2% (active).

Take `CCOC(=O)c1cccc(NC(=O)c2ccco2)c1`: the inhibition is 38.8% (inactive) and the nuclei count turned out to be 97%.

In the case of `Cc1ccc(Cn2c(=N)c(C(=O)NCc3ccco3)cc3c(=O)n4ccccc4nc32)cc1`, the inhibition is -83% (inactive) and the nuclei count amounted to 106%.

`COC(=O)c1ccccc1S(=O)(=O)NC(=O)c1ccccc1`: the nuclei count was 114% and the inhibition is -26% (inactive).

With `N#Cc1ccc(COC(=O)Cn2nnc(-c3ccccc3)n2)cc1`, the nuclei count came out at 121% and the inhibition is -124% (inactive).

On to `CCOC(=O)Nc1c(O)ccc2oc(C)c(-c3ccccc3)c12`, for which the nuclei count stood at 106% and the inhibition is -63.2% (inactive).

`CCOC(=O)C1CCN(Cc2ccc(OC)c(C)c2OC)CC1`: the inhibition was -41.2% (inactive) and the nuclei count is 108%.

For `O=C(CSCc1cnn(-c2ccccc2)c1-n1cccc1)NCC1CCCO1` (stereo not given), the inhibition was -1.9% (inactive) and the nuclei count was 121%.

For the molecule `CCOc1ccc(C2CC(c3cccc(OC)c3)Nc3nc(N)nn32)cc1` (stereo not given), the inhibition was 36.3% (inactive) and the nuclei count came out at 97.4%.

With `CCOc1ccc(-c2nc(C#N)c(NCc3ccc4c(c3)OCO4)o2)cc1`, the nuclei count came out at 120% and the inhibition is -56.3% (inactive).

As to `COc1cccc(-c2nnc(NC(C)=O)o2)c1`, the inhibition is -24.3% (inactive) and the nuclei count is 118%.

For `CC1(C)CC(=O)C(C#N)=C(NCCCO)C1`, the inhibition was 42.4% (inactive) and the nuclei count is 109%.

In the case of `COc1cccc(-c2noc(-c3cccs3)n2)c1`, the nuclei count is 131% and the inhibition is -29.5% (inactive).

Turning to `CCOC(=O)CCc1c(C)nc2cc(-c3ccc(F)cc3)[nH]n2c1=O`, the inhibition was -8.7% (inactive) and the nuclei count was 107%.

On to `CCOC(=O)c1c(C)[nH]c(C(=O)COC(=O)C2CC2C)c1C` (stereo not given), for which the inhibition is -20.9% (inactive) and the nuclei count stood at 125%.

Take `CCN(CC)S(=O)(=O)c1ccc(F)c(C(=O)NCCC(C)C)c1`: the inhibition is -22.3% (inactive) and the nuclei count came to 99.2%.

For the molecule `CCOC(=O)c1cnn(-c2cc(C)nc3c(-c4ccccc4)c(C)nn23)c1N`, the inhibition was -27.2% (inactive) and the nuclei count is 120%.

On to `CC(NCc1ccco1)C(=O)N1CCc2ccccc2C1` (stereo not given), for which the inhibition was 27% (inactive) and the nuclei count turned out to be 108%.

As to `COc1ccc(OC)c(-c2nnc(SCC(=O)NC3CCCCC3)o2)c1`, the nuclei count came out at 114% and the inhibition was -24.5% (inactive).

`O=C1NC2(Nc3ccccc31)C(=O)Nc1ccccc12` (stereo not given): the inhibition is -129% (inactive) and the nuclei count was 106%.

On to `CCN(CC)CCCN1C(=O)C(=O)/C(=C(/O)c2ccc3c(c2)OCO3)C1c1ccccn1` (stereo not given), for which the inhibition is -18.3% (inactive) and the nuclei count was determined as 90.7%.

Take `COc1ccc(Cn2nnnc2C(c2cc3cc(C)cc(C)c3[nH]c2=O)N2CCOCC2)cc1` (stereo not given): the inhibition is -9.5% (inactive) and the nuclei count turned out to be 108%.

As to `COCCN(CCOC)Cc1c(C)[nH]c2ccccc2c1=O`, the nuclei count was 104% and the inhibition was 1.8% (inactive).

Consider `CN(CCNS(=O)(=O)c1ccc2c(c1)oc(=O)n2C)Cc1ccccc1`, for which the inhibition is -65.3% (inactive) and the nuclei count worked out at 119%.

For the molecule `CCOC(=O)c1c(C)[nH]c(C)c1C(=O)COc1ccc(NC(=O)c2ccco2)cc1`, the nuclei count came to 144% and the inhibition was -423% (inactive).

Regarding `CCCCn1c(NCCC)nc2c1c(=O)[nH]c(=O)n2C`, the nuclei count stood at 124% and the inhibition is -38% (inactive).

Turning to `COc1cccc(C2C(C(N)=O)=C(C)Nc3nc(CCCO)nn32)c1OC` (stereo not given), the nuclei count amounted to 94.1% and the inhibition is -24.5% (inactive).

With `C(=N/n1c2ccccc2c2ccccc21)/c1ccco1`, the nuclei count is 109% and the inhibition was 2.6% (inactive).

Take `COC(=O)Cc1c(C)nc2nc[nH]n2c1=O`: the nuclei count came out at 104% and the inhibition was -21.9% (inactive).

Regarding `Cc1cccc(CC(=O)Nc2c3c(nn2-c2cccc(Cl)c2)CS(=O)C3)c1` (stereo not given), the nuclei count worked out at 110% and the inhibition is -27.9% (inactive).

As for `Cc1ccc(CNC(=O)COC(=O)c2c(C)noc2C)cc1`, the nuclei count is 57.1% and the inhibition is 46% (inactive).

In the case of `CCOCCc1nnc(NC(=O)c2ccc(OC)c(OC)c2)s1`, the nuclei count came out at 154% and the inhibition was -94.6% (inactive).

Take `Cc1cccc(C2CC(c3ccccc3)Nc3nc(N)nn32)c1` (stereo not given): the nuclei count is 120% and the inhibition is -47.9% (inactive).

In the case of `Cc1nn(C)c(C)c1NC(=O)CCSc1nc(-c2ccco2)cc(C(F)(F)F)n1`, the inhibition is 23.6% (inactive) and the nuclei count amounted to 100%.

Another test concerns the target Voltage-gated potassium channel subunit beta-2 (Rattus norvegicus) (UniProt P62483). The test can be described thus: KvBeta enzyme negative modulators, primary screen, biochemical, NADPH fluorescence (AID 622;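 active means fluorescence slope higher than the sample average by over 3 SD, cut at about -0.22 in these data, passing the limit was not always enough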;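 further: slope of raw intensity against log time taken from 70 to 1610 s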). As to conditions: recombinant KvBeta, 4-cyanobenzaldehyde reduction, at 10 µM, stronger effect = higher value.
Consider `CN(Cc1ccccc1)Cc1nc2c(c(=O)n(C)c(=O)n2C)n1Cc1ccc(Cl)cc1`, for which the fluorescence slope is -0.612 (inactive).

With `C=CCOC(=O)CCC(=O)Nc1cc(OC)nc(OC)n1`, the fluorescence slope was -0.422 (inactive).

`O=C(NCc1cccs1)c1cc2c(s1)-c1ccccc1OC2`: the fluorescence slope was -0.122 (inactive).

Regarding `O=C(O)CN1C(=O)C2(OCCCO2)c2ccccc21`, the fluorescence slope is -0.538 (inactive).

For `CS(=O)(=O)c1ccc2nc(NC(=O)c3cccs3)sc2c1`, the fluorescence slope is -0.487 (inactive).

With `CSc1nc(C)cc(OCC(=O)N2CCOCC2)n1`, the fluorescence slope is -0.451 (inactive).

On to `CC1CN(C(=O)CSc2nnc(-c3ccncc3)n2-c2ccccc2)CC(C)O1` (stereo not given), for which the fluorescence slope is -0.605 (inactive).

Take `CCOC(=O)c1cccc(NC(=O)c2ccco2)c1`: the fluorescence slope is -0.387 (inactive).

Regarding `Cc1ccc(Cn2c(=N)c(C(=O)NCc3ccco3)cc3c(=O)n4ccccc4nc32)cc1`, the fluorescence slope was -0.279 (inactive).

Consider `COC(=O)c1ccccc1S(=O)(=O)NC(=O)c1ccccc1`, for which the fluorescence slope is -0.593 (inactive).

Consider `N#Cc1ccc(COC(=O)Cn2nnc(-c3ccccc3)n2)cc1`, for which the fluorescence slope is -0.614 (inactive).

Take `CCOC(=O)Nc1c(O)ccc2oc(C)c(-c3ccccc3)c12`: the fluorescence slope was -0.5 (inactive).

As for `CCOC(=O)C1CCN(Cc2ccc(OC)c(C)c2OC)CC1`, the fluorescence slope is -0.539 (inactive).

Turning to `O=C(CSCc1cnn(-c2ccccc2)c1-n1cccc1)NCC1CCCO1` (stereo not given), the fluorescence slope is -0.581 (inactive).

Regarding `CCOc1ccc(C2CC(c3cccc(OC)c3)Nc3nc(N)nn32)cc1` (stereo not given), the fluorescence slope was -0.619 (inactive).

As to `CCOc1ccc(-c2nc(C#N)c(NCc3ccc4c(c3)OCO4)o2)cc1`, the fluorescence slope is -0.581 (inactive).

As to `COc1cccc(-c2nnc(NC(C)=O)o2)c1`, the fluorescence slope is -0.407 (inactive).

For `CC1(C)CC(=O)C(C#N)=C(NCCCO)C1`, the fluorescence slope was -0.536 (inactive).

As to `COc1cccc(-c2noc(-c3cccs3)n2)c1`, the fluorescence slope is -0.619 (inactive).

As to `CCOC(=O)CCc1c(C)nc2cc(-c3ccc(F)cc3)[nH]n2c1=O`, the fluorescence slope was -0.457 (inactive).

As for `CCOC(=O)c1c(C)[nH]c(C(=O)COC(=O)C2CC2C)c1C` (stereo not given), the fluorescence slope was -0.504 (inactive).

As to `CCN(CC)S(=O)(=O)c1ccc(F)c(C(=O)NCCC(C)C)c1`, the fluorescence slope is -0.353 (inactive).

Take `CCOC(=O)c1cnn(-c2cc(C)nc3c(-c4ccccc4)c(C)nn23)c1N`: the fluorescence slope is -0.625 (inactive).

With `CC(NCc1ccco1)C(=O)N1CCc2ccccc2C1` (stereo not given), the fluorescence slope is -0.48 (inactive).

For `COc1ccc(OC)c(-c2nnc(SCC(=O)NC3CCCCC3)o2)c1`, the fluorescence slope was -0.574 (inactive).

In the case of `O=C1NC2(Nc3ccccc31)C(=O)Nc1ccccc12` (stereo not given), the fluorescence slope is -0.355 (inactive).

Take `CCN(CC)CCCN1C(=O)C(=O)/C(=C(/O)c2ccc3c(c2)OCO3)C1c1ccccn1` (stereo not given): the fluorescence slope is -0.495 (inactive).

For `COc1ccc(Cn2nnnc2C(c2cc3cc(C)cc(C)c3[nH]c2=O)N2CCOCC2)cc1` (stereo not given), the fluorescence slope was -0.51 (inactive).

For `COCCN(CCOC)Cc1c(C)[nH]c2ccccc2c1=O`, the fluorescence slope is -0.351 (inactive).

Take `CN(CCNS(=O)(=O)c1ccc2c(c1)oc(=O)n2C)Cc1ccccc1`: the fluorescence slope was -0.604 (inactive).

Turning to `CCOC(=O)c1c(C)[nH]c(C)c1C(=O)COc1ccc(NC(=O)c2ccco2)cc1`, the fluorescence slope is -0.646 (inactive).

Consider `CCCCn1c(NCCC)nc2c1c(=O)[nH]c(=O)n2C`, for which the fluorescence slope was -0.402 (inactive).

Regarding `COc1cccc(C2C(C(N)=O)=C(C)Nc3nc(CCCO)nn32)c1OC` (stereo not given), the fluorescence slope is -0.455 (inactive).

With `C(=N/n1c2ccccc2c2ccccc21)/c1ccco1`, the fluorescence slope was -0.417 (inactive).

For the molecule `COC(=O)Cc1c(C)nc2nc[nH]n2c1=O`, the fluorescence slope is -0.313 (inactive).

Take `Cc1cccc(CC(=O)Nc2c3c(nn2-c2cccc(Cl)c2)CS(=O)C3)c1` (stereo not given): the fluorescence slope is -0.57 (inactive).

Consider `Cc1ccc(CNC(=O)COC(=O)c2c(C)noc2C)cc1`, for which the fluorescence slope was -0.449 (inactive).

Turning to `CCOCCc1nnc(NC(=O)c2ccc(OC)c(OC)c2)s1`, the fluorescence slope is -0.515 (inactive).

On to `Cc1cccc(C2CC(c3ccccc3)Nc3nc(N)nn32)c1` (stereo not given), for which the fluorescence slope was -0.517 (inactive).

On to `Cc1nn(C)c(C)c1NC(=O)CCSc1nc(-c2ccco2)cc(C(F)(F)F)n1`, for which the fluorescence slope was -0.432 (inactive).
